Laboratory results taken from the supplement of paper PMC10849652.
About 7,900 targets were measured; listed, in parts, are those with a hit and a random draw of the rest. About 0.6% of all pairs of compound and target were hits.

Compound: CC(C)(O)CC(=O)NCCn1ccc2ncnc(Nc3ccc(Oc4cccc(C(F)(F)F)c4)c(Cl)c3)c21
Assay: log2 fold change, soluble protein after heating vs DMSO (PISA); higher = thermal stabilisation; K562 cells, 10 uM, 30 min; active = over 0.2 and 3.5 SD of the protein, either way, in both replicates (recomputed)
Procedure, shortened: (§1)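 Aliquots of K562 cells (2×10^6 cells/mL) treated with 10 μM compound for 30 min were heated for 3 min over 48°C-58°C. After pooling and extraction in PBS with 0.5% NP-40 at 4°C, soluble protein from a 21,000xg, 90 min spin was quantified by TMTpro 16plex LC-MS/MS with channel sums equalised. Thermal stability is expressed against control samples, from duplicates, as a log2 fold change.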

Sequence of UniProt O43164 (O43164 whole entry, looked up): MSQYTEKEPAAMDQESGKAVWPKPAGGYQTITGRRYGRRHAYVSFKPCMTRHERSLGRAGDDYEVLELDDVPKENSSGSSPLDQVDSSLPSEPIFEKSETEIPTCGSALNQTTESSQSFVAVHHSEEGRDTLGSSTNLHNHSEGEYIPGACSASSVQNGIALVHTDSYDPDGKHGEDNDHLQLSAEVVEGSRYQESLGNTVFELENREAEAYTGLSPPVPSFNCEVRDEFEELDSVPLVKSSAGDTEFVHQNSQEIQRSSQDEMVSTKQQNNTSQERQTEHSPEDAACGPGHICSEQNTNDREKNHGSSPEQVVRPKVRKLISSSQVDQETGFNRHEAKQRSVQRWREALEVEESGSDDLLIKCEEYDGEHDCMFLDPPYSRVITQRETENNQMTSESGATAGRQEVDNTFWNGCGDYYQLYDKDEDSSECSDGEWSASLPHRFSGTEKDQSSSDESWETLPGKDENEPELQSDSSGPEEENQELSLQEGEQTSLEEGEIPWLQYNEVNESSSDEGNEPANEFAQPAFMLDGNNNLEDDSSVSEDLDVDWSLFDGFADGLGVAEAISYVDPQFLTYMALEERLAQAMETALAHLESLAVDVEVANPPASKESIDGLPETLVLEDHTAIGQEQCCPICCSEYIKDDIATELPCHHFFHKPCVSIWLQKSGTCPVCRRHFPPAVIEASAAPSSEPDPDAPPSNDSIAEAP
Sequence of UniProt Q16512 (Q16512 whole entry, looked up): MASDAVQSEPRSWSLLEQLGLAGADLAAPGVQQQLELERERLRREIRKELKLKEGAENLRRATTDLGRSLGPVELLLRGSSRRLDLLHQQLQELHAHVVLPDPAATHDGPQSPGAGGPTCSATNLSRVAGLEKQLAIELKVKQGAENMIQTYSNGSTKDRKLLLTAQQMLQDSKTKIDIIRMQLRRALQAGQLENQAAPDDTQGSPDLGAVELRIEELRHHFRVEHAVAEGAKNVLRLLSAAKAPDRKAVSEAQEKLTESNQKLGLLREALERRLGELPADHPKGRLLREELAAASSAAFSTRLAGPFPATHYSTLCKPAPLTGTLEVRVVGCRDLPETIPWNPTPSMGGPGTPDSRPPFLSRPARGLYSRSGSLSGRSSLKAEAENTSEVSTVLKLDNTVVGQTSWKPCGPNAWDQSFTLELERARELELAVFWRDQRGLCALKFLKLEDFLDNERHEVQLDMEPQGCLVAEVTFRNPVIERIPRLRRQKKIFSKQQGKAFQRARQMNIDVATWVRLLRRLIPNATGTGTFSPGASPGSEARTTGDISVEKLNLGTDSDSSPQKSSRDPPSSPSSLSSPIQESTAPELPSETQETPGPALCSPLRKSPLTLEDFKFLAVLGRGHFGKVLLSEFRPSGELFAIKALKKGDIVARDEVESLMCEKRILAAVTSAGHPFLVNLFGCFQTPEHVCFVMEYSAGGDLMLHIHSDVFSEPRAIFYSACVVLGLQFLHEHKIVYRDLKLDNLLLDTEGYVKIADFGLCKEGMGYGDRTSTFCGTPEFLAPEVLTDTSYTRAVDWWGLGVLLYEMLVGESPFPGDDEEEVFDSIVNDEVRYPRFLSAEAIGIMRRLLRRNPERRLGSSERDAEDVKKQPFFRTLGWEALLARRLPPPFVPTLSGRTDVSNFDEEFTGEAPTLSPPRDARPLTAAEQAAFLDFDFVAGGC
Sequence of UniProt O15355 (O15355 whole entry, looked up): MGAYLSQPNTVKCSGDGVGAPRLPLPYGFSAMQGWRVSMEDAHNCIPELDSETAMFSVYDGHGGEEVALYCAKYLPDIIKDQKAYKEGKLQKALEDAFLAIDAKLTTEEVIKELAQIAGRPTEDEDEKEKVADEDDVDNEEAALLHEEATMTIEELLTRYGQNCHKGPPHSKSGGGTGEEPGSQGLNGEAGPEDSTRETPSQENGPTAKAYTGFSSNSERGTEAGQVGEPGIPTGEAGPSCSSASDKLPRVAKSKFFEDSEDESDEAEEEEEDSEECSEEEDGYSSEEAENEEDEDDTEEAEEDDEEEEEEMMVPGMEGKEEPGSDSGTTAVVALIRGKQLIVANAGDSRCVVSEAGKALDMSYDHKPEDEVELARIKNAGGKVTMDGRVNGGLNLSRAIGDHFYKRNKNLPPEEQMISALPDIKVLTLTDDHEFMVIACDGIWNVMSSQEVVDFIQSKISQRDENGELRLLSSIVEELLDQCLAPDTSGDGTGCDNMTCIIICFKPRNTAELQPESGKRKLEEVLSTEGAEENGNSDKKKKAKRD
Sequence of UniProt P31321 (P31321 whole entry, looked up): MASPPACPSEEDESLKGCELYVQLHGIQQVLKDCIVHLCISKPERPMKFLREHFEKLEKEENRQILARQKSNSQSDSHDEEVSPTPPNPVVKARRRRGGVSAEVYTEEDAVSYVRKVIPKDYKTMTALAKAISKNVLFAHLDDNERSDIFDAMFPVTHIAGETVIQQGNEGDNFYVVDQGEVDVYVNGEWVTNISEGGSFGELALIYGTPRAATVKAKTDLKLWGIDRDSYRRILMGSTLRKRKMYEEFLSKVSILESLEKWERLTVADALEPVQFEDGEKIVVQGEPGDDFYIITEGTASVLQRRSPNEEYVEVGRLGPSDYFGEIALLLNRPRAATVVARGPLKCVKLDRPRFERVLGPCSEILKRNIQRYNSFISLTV
Sequence of UniProt Q99541 (Q99541 whole entry, looked up): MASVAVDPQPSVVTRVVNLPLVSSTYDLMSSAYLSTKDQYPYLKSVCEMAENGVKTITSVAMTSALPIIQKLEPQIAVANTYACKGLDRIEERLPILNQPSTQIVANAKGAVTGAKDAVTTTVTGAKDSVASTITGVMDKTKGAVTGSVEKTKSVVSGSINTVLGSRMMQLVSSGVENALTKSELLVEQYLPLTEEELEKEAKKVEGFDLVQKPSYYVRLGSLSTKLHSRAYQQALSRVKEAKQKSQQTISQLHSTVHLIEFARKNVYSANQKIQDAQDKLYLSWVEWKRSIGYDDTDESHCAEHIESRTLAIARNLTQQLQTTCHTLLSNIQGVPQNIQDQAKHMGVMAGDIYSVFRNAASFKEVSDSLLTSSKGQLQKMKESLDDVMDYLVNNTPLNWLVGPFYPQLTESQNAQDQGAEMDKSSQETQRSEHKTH
Sequence of UniProt P50897 (P50897 whole entry, looked up): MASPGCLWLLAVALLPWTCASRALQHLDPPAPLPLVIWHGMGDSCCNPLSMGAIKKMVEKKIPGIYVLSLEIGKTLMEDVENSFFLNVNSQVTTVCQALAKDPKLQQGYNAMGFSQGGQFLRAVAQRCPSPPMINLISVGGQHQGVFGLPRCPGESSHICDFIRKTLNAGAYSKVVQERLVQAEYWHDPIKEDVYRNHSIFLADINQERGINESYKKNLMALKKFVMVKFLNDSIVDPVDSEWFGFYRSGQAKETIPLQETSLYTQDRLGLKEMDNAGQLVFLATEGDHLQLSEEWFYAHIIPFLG
Sequence of UniProt Q8NBL1 (Q8NBL1 whole entry, looked up): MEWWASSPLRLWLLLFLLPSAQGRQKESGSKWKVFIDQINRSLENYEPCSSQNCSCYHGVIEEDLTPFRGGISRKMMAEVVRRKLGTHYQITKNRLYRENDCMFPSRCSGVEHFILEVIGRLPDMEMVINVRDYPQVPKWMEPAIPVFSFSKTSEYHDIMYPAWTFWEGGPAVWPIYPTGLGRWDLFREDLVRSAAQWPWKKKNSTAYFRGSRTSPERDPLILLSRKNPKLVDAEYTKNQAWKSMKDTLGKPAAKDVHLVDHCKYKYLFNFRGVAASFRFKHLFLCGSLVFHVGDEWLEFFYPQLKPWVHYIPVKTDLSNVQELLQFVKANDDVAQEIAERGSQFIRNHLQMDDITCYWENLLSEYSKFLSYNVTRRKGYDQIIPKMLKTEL
Sequence of UniProt Q92871 (Q92871 whole entry, looked up): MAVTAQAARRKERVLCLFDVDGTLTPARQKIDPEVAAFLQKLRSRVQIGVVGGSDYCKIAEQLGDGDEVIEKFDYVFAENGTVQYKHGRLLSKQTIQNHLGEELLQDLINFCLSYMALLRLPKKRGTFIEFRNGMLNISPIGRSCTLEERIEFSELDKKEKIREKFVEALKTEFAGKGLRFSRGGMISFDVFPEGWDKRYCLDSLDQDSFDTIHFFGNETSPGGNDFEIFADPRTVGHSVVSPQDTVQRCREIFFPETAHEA
Sequence of UniProt Q32M88 (Q32M88 whole entry, looked up): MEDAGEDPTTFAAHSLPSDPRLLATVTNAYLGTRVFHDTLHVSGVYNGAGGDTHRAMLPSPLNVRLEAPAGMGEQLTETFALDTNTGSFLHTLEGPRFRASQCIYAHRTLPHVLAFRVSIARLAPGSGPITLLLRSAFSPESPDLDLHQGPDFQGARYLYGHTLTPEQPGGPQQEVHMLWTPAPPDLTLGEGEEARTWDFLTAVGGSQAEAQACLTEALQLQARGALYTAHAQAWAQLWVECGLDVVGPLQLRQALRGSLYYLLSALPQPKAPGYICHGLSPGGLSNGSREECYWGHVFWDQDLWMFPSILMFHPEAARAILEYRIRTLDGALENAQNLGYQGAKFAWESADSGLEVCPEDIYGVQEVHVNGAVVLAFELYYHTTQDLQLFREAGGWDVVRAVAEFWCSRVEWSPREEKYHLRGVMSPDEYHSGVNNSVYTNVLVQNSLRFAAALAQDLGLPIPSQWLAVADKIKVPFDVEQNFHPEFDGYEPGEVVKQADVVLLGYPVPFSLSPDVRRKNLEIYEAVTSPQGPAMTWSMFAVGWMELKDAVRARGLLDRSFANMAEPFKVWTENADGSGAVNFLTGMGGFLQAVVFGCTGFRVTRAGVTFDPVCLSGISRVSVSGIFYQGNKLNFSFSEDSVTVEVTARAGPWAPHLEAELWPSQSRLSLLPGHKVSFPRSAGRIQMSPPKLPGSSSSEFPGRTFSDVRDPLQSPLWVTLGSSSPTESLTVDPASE
Sequence of UniProt Q96A00 (Q96A00 whole entry, looked up): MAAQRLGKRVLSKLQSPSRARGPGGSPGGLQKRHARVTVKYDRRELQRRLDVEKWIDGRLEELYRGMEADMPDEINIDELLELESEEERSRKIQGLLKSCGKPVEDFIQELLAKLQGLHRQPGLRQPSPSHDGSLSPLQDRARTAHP
Sequence of UniProt P06454 (P06454 whole entry, looked up): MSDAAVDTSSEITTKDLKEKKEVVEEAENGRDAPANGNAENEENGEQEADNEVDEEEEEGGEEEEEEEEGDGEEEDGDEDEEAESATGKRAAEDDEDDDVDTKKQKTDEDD

Q: With PLIN2 (UniProt Q99541) as the target, how does the log2 fold change read?
A: -0.083 (inactive)

Q: Which log2 fold change does the source give for PCGF2 (UniProt P35227) here?
A: 0 (inactive)

Q: Which log2 fold change does the source give for PRKAR1B (UniProt P31321) here?
A: -0.013 (inactive)

Q: With PSMB6 (UniProt P28072) as the target, how does the log2 fold change read?
A: 0.045 (inactive)

Q: For PGGHG (UniProt Q32M88), which log2 fold change is on record?
A: 0.05 (inactive)

Q: How did the log2 fold change turn out when PTGFRN (UniProt Q9P2B2) was run?
A: -0.026 (inactive)

Q: For PLCL1 (UniProt Q15111), which log2 fold change is on record?
A: -0.329 (inactive)

Q: For PURA (UniProt Q00577), which log2 fold change is on record?
A: 0.276 (inactive)

Q: With PPT1 (UniProt P50897) as the target, how does the log2 fold change read?
A: 0.039 (inactive)

Q: With PKN2 (UniProt Q16513) as the target, how does the log2 fold change read?
A: -0.042 (inactive)

Q: For PTPMT1 (UniProt Q8WUK0), which log2 fold change is on record?
A: -0.083 (inactive)

Q: PTMA (UniProt P06454) was tested. Which log2 fold change did it give?
A: -0.133 (inactive)

Q: How did the log2 fold change turn out when POGLUT1 (UniProt Q8NBL1) was run?
A: 0.058 (inactive)

Q: For POLR2C (UniProt P19387), which log2 fold change is on record?
A: 0.003 (inactive)

Q: PRPF38B (UniProt Q5VTL8) was tested. Which log2 fold change did it give?
A: 0.045 (inactive)

Q: PSMA3 (UniProt P25788) was tested. Which log2 fold change did it give?
A: 0.071 (inactive)

Q: With PJA2 (UniProt O43164) as the target, how does the log2 fold change read?
A: -0.02 (inactive)

Q: Which log2 fold change does the source give for PTP4A2 (UniProt Q12974) here?
A: -0.051 (inactive)

Q: With PCYT1B (UniProt Q9Y5K3) as the target, how does the log2 fold change read?
A: 0.001 (inactive)

Q: PPP1R14A (UniProt Q96A00) was tested. Which log2 fold change did it give?
A: -0.009 (inactive)

Q: For PIK3CB (UniProt P42338), which log2 fold change is on record?
A: -0.082 (inactive)

Q: POLD3 (UniProt Q15054) was tested. Which log2 fold change did it give?
A: -0.114 (inactive)

Q: For PSMD11 (UniProt O00231), which log2 fold change is on record?
A: 0 (inactive)

Q: PMM1 (UniProt Q92871) was tested. Which log2 fold change did it give?
A: 0.014 (inactive)

Q: With PIP4P2 (UniProt Q8N4L2) as the target, how does the log2 fold change read?
A: 0.142 (inactive)

Q: How did the log2 fold change turn out when PIGT (UniProt Q969N2) was run?
A: -0.067 (inactive)

Q: Which log2 fold change does the source give for POLR2I (UniProt P36954) here?
A: 0.035 (inactive)

Q: PPP6R1 (UniProt Q9UPN7) was tested. Which log2 fold change did it give?
A: -0.031 (inactive)

Q: With PRKCQ (UniProt Q04759) as the target, how does the log2 fold change read?
A: -0.037 (inactive)

Q: How did the log2 fold change turn out when POLR1A (UniProt O95602) was run?
A: -0.022 (inactive)

Q: PRPSAP2 (UniProt O60256) was tested. Which log2 fold change did it give?
A: 0.003 (inactive)

Q: How did the log2 fold change turn out when PSME4 (UniProt Q14997) was run?
A: -0.097 (inactive)

Q: With PPM1G (UniProt O15355) as the target, how does the log2 fold change read?
A: -0.17 (inactive)

Q: How did the log2 fold change turn out when PRKAR2B (UniProt P31323) was run?
A: -0.007 (inactive)

Q: How did the log2 fold change turn out when PKN1 isoform 2 (UniProt Q16512) was run?
A: -0.09 (inactive)

Q: Which log2 fold change does the source give for PRCP (UniProt P42785) here?
A: -0.072 (inactive)

Compound: CC(C)C1=C2N=C(C=C(N2N=C1)NCC3=CC=CC=C3)NCCCCCCN
Assay: as above
Procedure, shortened: as §1

Q: PLIN2 (UniProt Q99541) was tested. Which log2 fold change did it give?
A: -1.11 (active)

Q: PCGF2 (UniProt P35227) was tested. Which log2 fold change did it give?
A: -0.095 (inactive)

Q: PRKAR1B (UniProt P31321) was tested. Which log2 fold change did it give?
A: -0.11 (inactive)

Q: Which log2 fold change does the source give for PSMB6 (UniProt P28072) here?
A: 0.129 (inactive)

Q: PGGHG (UniProt Q32M88) was tested. Which log2 fold change did it give?
A: 0.044 (inactive)

Q: PTGFRN (UniProt Q9P2B2) was tested. Which log2 fold change did it give?
A: 0.222 (active)

Q: For PLCL1 (UniProt Q15111), which log2 fold change is on record?
A: -0.102 (inactive)

Q: How did the log2 fold change turn out when PURA (UniProt Q00577) was run?
A: 0.129 (inactive)

Q: How did the log2 fold change turn out when PPT1 (UniProt P50897) was run?
A: -0.406 (active)

Q: For PKN2 (UniProt Q16513), which log2 fold change is on record?
A: -0.051 (inactive)

Q: How did the log2 fold change turn out when PTPMT1 (UniProt Q8WUK0) was run?
A: -0.579 (active)

Q: How did the log2 fold change turn out when PTMA (UniProt P06454) was run?
A: 0.085 (inactive)

Q: How did the log2 fold change turn out when POGLUT1 (UniProt Q8NBL1) was run?
A: 0.055 (inactive)

Q: For POLR2C (UniProt P19387), which log2 fold change is on record?
A: 0.058 (inactive)

Q: With PRPF38B (UniProt Q5VTL8) as the target, how does the log2 fold change read?
A: -0.06 (inactive)

Q: With PSMA3 (UniProt P25788) as the target, how does the log2 fold change read?
A: 0.102 (inactive)

Q: Which log2 fold change does the source give for PJA2 (UniProt O43164) here?
A: -0.013 (inactive)

Q: How did the log2 fold change turn out when PTP4A2 (UniProt Q12974) was run?
A: 0.035 (inactive)

Q: How did the log2 fold change turn out when PCYT1B (UniProt Q9Y5K3) was run?
A: -0.172 (inactive)

Q: With PPP1R14A (UniProt Q96A00) as the target, how does the log2 fold change read?
A: 0.126 (inactive)

Q: With PIK3CB (UniProt P42338) as the target, how does the log2 fold change read?
A: -0.082 (inactive)

Q: For POLD3 (UniProt Q15054), which log2 fold change is on record?
A: -0.357 (active)

Q: With PSMD11 (UniProt O00231) as the target, how does the log2 fold change read?
A: -0.001 (inactive)

Q: PMM1 (UniProt Q92871) was tested. Which log2 fold change did it give?
A: 0.187 (inactive)

Q: How did the log2 fold change turn out when PIP4P2 (UniProt Q8N4L2) was run?
A: -0.624 (active)

Q: With PIGT (UniProt Q969N2) as the target, how does the log2 fold change read?
A: -0.089 (inactive)

Q: How did the log2 fold change turn out when POLR2I (UniProt P36954) was run?
A: 0.389 (inactive)

Q: PPP6R1 (UniProt Q9UPN7) was tested. Which log2 fold change did it give?
A: -0.077 (inactive)

Q: PRKCQ (UniProt Q04759) was tested. Which log2 fold change did it give?
A: -0.103 (inactive)

Q: For POLR1A (UniProt O95602), which log2 fold change is on record?
A: -0.091 (inactive)

Q: With PRPSAP2 (UniProt O60256) as the target, how does the log2 fold change read?
A: 0.035 (inactive)

Q: With PSME4 (UniProt Q14997) as the target, how does the log2 fold change read?
A: -0.043 (inactive)

Q: PPM1G (UniProt O15355) was tested. Which log2 fold change did it give?
A: -0.223 (inactive)

Q: For PRKAR2B (UniProt P31323), which log2 fold change is on record?
A: -0.068 (inactive)

Q: PKN1 isoform 2 (UniProt Q16512) was tested. Which log2 fold change did it give?
A: -0.038 (inactive)

Q: PRCP (UniProt P42785) was tested. Which log2 fold change did it give?
A: -0.077 (inactive)
